Source: PubChem
This is one part of a sample in which hits are shown more often than they occur.
Pf Dd2 growth: inhibitors of Plasmodium falciparum Dd2 growth; P. falciparum Dd2 growth, SYBR Green, 72 h; Potency, µM (highest dose often 28.9 µM), most hits filed as inhibitors; 120,000 tested, 4.3% active; AID 1347417; active = well fitted inhibition curve with a large enough effect; also: nearly all actives have a fitted effect of over 65% in size
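Infected erythrocytes (Dd2, 0.3% parasitemia, 2.5% hematocrit final) are added to compound in RPMI-1640/Albumax II medium, grown 72 h at 37C in low oxygen, then lysed with saponin/Triton-X containing SYBR Green and read by fluorescence.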
A number is an active result; i = inactive; [ ] = another dose, or the depositor's remark.

SMILES | Pf Dd2 growth
O=C(Cc1c[nH]c2ncc(-c3ccc4c(c3)OCO4)cc12)N1CCOCC1 | i
CN1CCCCCC(O)c2cc(C(=O)NCCCc3ccccc3)ccc21 (stereo not drawn) | i
O=C(Nc1ccc(-c2nnc3n2CCCC3)cc1)Nc1ccccc1F | i
Cc1ccc(C(=O)N2CCC3(CC2)N=C(c2cccc(Br)c2)NO3)s1 | i
COc1ccc(NC(=O)CCn2cnnn2)cc1NC(=O)c1ccccc1 | i
Fc1ccc(-c2cnc([C@@H]3COCCN3Cc3ncc[nH]3)[nH]2)cc1 | i
O=C(CCC1CCCN(Cc2cccn2-c2nccs2)C1)Nc1ccccc1F (stereo not drawn) | 7.1µM
CC(C)CCNC(=O)c1cnc2n1CCN(Cc1ccccc1Cl)CC2 | i
COCc1noc([C@@H]2CN(C(=O)c3cccc(C)c3)C[C@H]2COC)n1 | i
Cc1ccc2nc(-c3c[nH]c4ccccc34)c(Nc3ccccc3C)n2c1 | i
Cc1nc(-c2cccc(S(=O)(=O)N3CCC(C(=O)NCc4ccccc4Cl)CC3)c2)no1 | i
COCCC1(NS(C)(=O)=O)CCN(C(=O)c2ccc(C)nc2)CC1 | i
CCC(=O)Nc1cccc(C(=O)N2CCN3C(=O)CN(C)C(=O)C3C2)c1 (stereo not drawn) | i
CC1CCN(C(=O)CSc2n[nH]c(-c3ccc(F)cc3)n2)CC1 | i
COCCN1CCC(C(=O)Nc2ccc(Oc3ccccc3F)cc2)CC1 | 13µM
COC(=O)CNC(=O)N1CCC2(CC1)CC(N(Cc1ccc(F)cc1)C1CC1)CCO2 (stereo not drawn) | i
CCCc1cc(N2CCC(N[C@@H]3CCNC3)CC2)nc(C)n1 | i
Cc1ccccc1Nc1c(-c2c[nH]c3ccccc23)nc2cccc(C)n12 | i
OCC(O)CNc1nccc(C2(c3ccccc3Cl)CCNCC2)n1 (stereo not drawn) | i
O=C(CSc1nncn2c1cc1occc12)Nc1ccc(F)c(Cl)c1 | i
CN(CC1CCCO1)c1ccc(C(=O)N2CCC(N3CCOCC3)CC2)cn1 (stereo not drawn) | i
Cc1ccc(N2CCC(NC(=O)c3ccc(Br)cc3)C2=O)cc1 (stereo not drawn) | i
CC(C)CNC(=O)N1CCC2(CC1)CC(N(C)Cc1ccccc1)CCO2 (stereo not drawn) | i
Cc1ncccc1C(=O)N1CCCC(c2nc(-c3cccnc3)no2)CCNC(=O)CC1 (stereo not drawn) | i
COc1ccc(NC(=O)C2CCN(C(=O)c3ncn4c3COC(c3ccccc3)C4)CC2)cc1OC (stereo not drawn) | i
SMILES | Pf Dd2 growth
Cc1ccc(CCNC(=O)CN2C(=O)COc3ccc(S(=O)(=O)N4CCC(C)CC4)cc32)cc1 | i
O=C(c1ccc2c(c1)N(Cc1ccccc1F)C(=O)c1ccccc1S2(=O)=O)N1CCCCC1 | i
CC(C)N(C)Cc1nnnn1CC(=O)N1CCCC(OCc2ccccn2)C1 (stereo not drawn) | i
Cc1cccc(-c2noc([C@@H]3C[C@@H](O)CN3Cc3ccccn3)n2)c1 | i
OC1CCOC2(CCN(Cc3ccccc3OC(F)(F)F)CC2)C1 (stereo not drawn) | 5.6µM
O=C(CCC1CCN(C(=O)c2ccccc2)CC1)Nc1ccccc1F | i
Cc1ccc(CNC(=O)N2CCCCCCNC(=O)[C@@H]3CCCC[C@@H]32)cc1 | i
O=c1n(-c2ccc(F)cc2F)nc2n1CCN(Cc1ccccc1)C2 | i
CCCNC(=O)CCc1ccnc(N2CCOCC2)c1 | i
COc1cccc(C(CC(=O)NCCc2ccc(OC)c(OC)c2)c2c[nH]c3ccccc23)c1 (stereo not drawn) | i
CC(C)c1ccc(C2c3c(-c4ccccc4O)n[nH]c3C(=O)N2Cc2ccncc2)cc1 (stereo not drawn) | 13µM
COC1CCC12CCN(C(=O)c1cccc(C#N)c1)CC2 (stereo not drawn) | i
COc1ccc(C(=O)N[C@@H]2CCC[C@@H]2C(=O)NCCCN2CCCc3ccccc32)cc1 | 11µM
CCCc1noc(-c2cn(C3CCN(C(=O)c4ccoc4)CC3)nn2)n1 | i
CCCN1CCC2(Cc3ccccc3CN(C(=O)C(C)C)C2)C1 (stereo not drawn) | 8.9µM
Cc1oc(-c2cccc(Cl)c2)nc1CSc1nncn2c1cc1occc12 | i[5.79 µM]
CCc1nc(-c2ccc(OC3CCN(C(=O)c4sc(C)nc4C)C3)cc2)no1 (stereo not drawn) | i[5.79 µM]
COc1ccc(NC(=O)CSc2cn(CCNC(=O)c3ccc(OC)cc3)c3ccccc23)cc1 | i
CN1CCC(NC[C@H]2O[C@H](Cc3cc(-c4ccc(F)cc4)on3)CC[C@@H]2O)CC1 | i
Cc1ccc(-c2cc(N3CCCN(C(=O)Cc4ccc(F)cc4)CC3)n[nH]2)cc1C | i
CC(=O)N1CCC(N2CCC[C@H]2c2nc(-c3ccc(N4CCC(C(N)=O)CC4)nc3)no2)CC1 | i
CCN(CC)CCOC(=O)c1ccc(Nc2c3c(nc4ccccc24)CCC3)cc1 | 7.1µM
COC(=O)c1ccc2nc(C[C@@H]3C[C@@H](C(C)C)[C@H](CNC(=O)CN(C)C)C=C3C)[nH]c2c1 | i
COc1cccc(N2C(=O)NC(=NC3CCCCC3)C23CCN(CC2CCCCC2)C3)c1 (stereo not drawn) | i
CCNC(=O)c1cc(NC(=O)CC)cc2nc(C)ccc12 | i
SMILES | Pf Dd2 growth
COc1ccc2c(c1)c(CN1C[C@@H](CO)[C@H](c3nc(C)no3)C1)cn2C | 10µM
COCc1nncn1C1CCN(C(=O)Cc2ccccc2Cl)CC1 | i
CC1CCN(CC2CCCN(C(=O)c3cnccn3)CC2)CC1 (stereo not drawn) | i
COC(=O)[C@@H]1Cc2c([nH]c3ccccc23)[C@H]2C[C@@H](NCCc3cnc[nH]3)C[C@@H](c3cccc(Cl)c3)N21 | i
Cc1c(CC(=O)N2CCC(C#N)CC2)c2c(n1Cc1ccccc1)CCCC2=O | i
Cc1cc(C(=O)N2C[C@@H](COc3ccccc3)[C@H](C(N)=O)C2)n(C)n1 | i
Cc1cccc(-c2cc(C(=O)O)c3c(-c4ccc(F)cc4)[nH]nc3n2)c1 | 7.9µM
CCCN(Cc1nccn1C)C(=O)c1cccc(C2CCNC2)c1 (stereo not drawn) | i
CN1CC2(CCN(C(=O)CCCc3ccccc3)CC2)CC1C(=O)N1CCOCC1 (stereo not drawn) | 2.24µM
COc1ccc(C2Cn3cnc(C(=O)N4CCC(C(=O)Nc5ccc(Cl)cc5)CC4)c3CO2)cc1 (stereo not drawn) | i
CN(CC1CCOCC1)C(=O)c1ccccc1Cl | i
COc1ccc(Nc2cnc3ccc(-c4cccc(CO)c4)nn23)cc1 | i
CCN(C1CCOCC1)C1CN(C(=O)c2nccn2C)C1 | i
CCNC(=O)NC[C@@H]1C=C(C)[C@H](CC(=O)NCc2ccccn2)C[C@H]1C(C)C | i
C[C@@H](NC(=O)N1CCOC[C@H]1c1ncc(-c2ccc(F)cc2)[nH]1)c1ccccc1 | i
Cc1cccc(-c2nc(CCNC(=O)Cc3ccc(F)cc3)cs2)c1 | i
Cn1cc(CC(=O)N2CCCc3ncc(C(=O)Nc4cccc(Cl)c4)cc32)c2ccccc21 | 4.47µM
